# Target: AMP-activated protein kinase, AMPK (Homo sapiens) (UniProt P54646+O43741+P54619+Q9UGJ0+Q9Y478+Q13131+Q9UGI9)
# Assay: AMP-dependent Kinase enzyme assay. An in vitro enzyme assay that detects ADP turnover that is directly proportional to AMPK activity. This uses naive AMPK that is activated during the assay with MK-8722
# Assay type: functional
# Design: scale not given: direction of the effect not stated beside the values
# Details: 30 µM
row,SMILES,Percent Effect [%]
1,COCCC1CCCCN1C(=O)c1coc(COc2ccccc2F)n1 (centres undefined),12.2
2,CCc1cc(=O)[nH]c(-c2ccc(NC(CO)CC(C)C)nc2)n1 (centres undefined),4.58
3,CCN(CCOC)C(=O)c1ccc2c(c1)nc(N1CC[C@H](O)C1)n2C,3.21
4,CCn1cnnc1CNC(=O)N1CCOC(c2ccc(F)cc2)C1 (centres undefined),-5.45
5,Cc1ccc(C(=O)NC2CCN(C(C)C)C2)c(=O)[nH]1 (centres undefined),-2.69
6,CN(c1ncc(S(N)(=O)=O)s1)C1CCC1,5.05
7,Clc1cc(NCc2nccs2)nc2[nH]ccc12,15.1
8,COCCN1CCN(Cc2coc(-c3ccccc3Cl)n2)CC1,-1.56
9,Cn1ncc2c1CCCC2NCc1ccc(OCc2cccnc2)cc1 (centres undefined),2.53
10,O=C(CC1C=CCC1)N1CCc2ncnc(NCc3ccon3)c2CC1 (centres undefined),21.6
11,Cc1nsc(C(=O)NCCc2ccccc2)n1,3.51
12,Cc1n[nH]c(C)c1CCN(C)c1ccc(-c2nc(C3CC3)no2)cn1,-6.17
13,N#Cc1c(C2CC2)cc(-c2ccc(F)c(F)c2)nc1N,10.4
14,COCCOCC1CCN(C(=O)c2ccc3[nH]cnc3c2)C1 (centres undefined),-11.9
15,O=C(CCn1cncn1)NCCOc1cccc(Cl)c1,-7.83
16,CC(C)c1nnc(CN2CCCc3ccc(S(N)(=O)=O)cc32)o1,0.503
17,OCCCNc1cccc(COC2CCCCC2)c1,-15.3
18,CC(=O)N1CC(c2ccnc(Nc3nccs3)n2)C1,1.83
19,Cc1cnn(C2CN(CCCOc3ccc(C#N)cc3)C2)c1,-0.666

# — ChEMBL document CHEMBL3988442, “University of Dundee, Small-Polar-MMV Screening Library” (2021)
